These results are taken from ChEMBL document CHEMBL1961873, “Compounds: GSK PKIS; Assays: Nanosyn kinase panel” (2012).

For assay [1], the target named is T1, 3-phosphoinositide-dependent protein kinase 1 (Homo sapiens) (UniProt O15530).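 Note: values are mean inhibition of PDK1.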
T1 sequence (whole entry): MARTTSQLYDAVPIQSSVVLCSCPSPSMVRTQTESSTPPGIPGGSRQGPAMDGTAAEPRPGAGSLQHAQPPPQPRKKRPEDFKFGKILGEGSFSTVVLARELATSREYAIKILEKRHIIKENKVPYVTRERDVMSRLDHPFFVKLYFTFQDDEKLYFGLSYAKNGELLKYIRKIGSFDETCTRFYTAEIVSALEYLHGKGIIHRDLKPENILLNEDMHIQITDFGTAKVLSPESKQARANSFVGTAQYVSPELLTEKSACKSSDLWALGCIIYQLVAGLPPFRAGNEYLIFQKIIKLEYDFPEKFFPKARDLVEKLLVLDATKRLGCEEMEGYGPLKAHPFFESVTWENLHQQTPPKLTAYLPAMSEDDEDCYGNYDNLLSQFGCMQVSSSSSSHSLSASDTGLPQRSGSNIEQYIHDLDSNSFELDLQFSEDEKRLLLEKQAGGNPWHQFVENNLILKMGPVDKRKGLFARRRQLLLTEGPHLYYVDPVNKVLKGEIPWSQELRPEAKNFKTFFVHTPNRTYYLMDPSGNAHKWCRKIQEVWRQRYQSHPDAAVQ
The following applies: at 0.1 µM.

Assay [2] concerns the target cAMP-dependent protein kinase catalytic subunit alpha (Homo sapiens) (UniProt P17612). The following applies: at 0.1 µM.
For assay [3] the target is unchanged. The following applies: at 1 µM.
In assay [4] the target is Protein kinase C alpha type (Homo sapiens) (UniProt P17252). The following applies: at 0.1 µM.
Assay [5] has the same target. As to conditions: at 1 µM.
Assay [6] addresses Protein kinase C beta type (Homo sapiens) (UniProt P05771). As to conditions: at 0.1 µM.
For assay [7] the target is unchanged. The following applies: at 1 µM.
The target of assay [8] is Protein kinase C eta type (Homo sapiens) (UniProt P24723). The following applies: at 0.1 µM.
Protein kinase C eta type (Homo sapiens), sequence (P24723 whole entry): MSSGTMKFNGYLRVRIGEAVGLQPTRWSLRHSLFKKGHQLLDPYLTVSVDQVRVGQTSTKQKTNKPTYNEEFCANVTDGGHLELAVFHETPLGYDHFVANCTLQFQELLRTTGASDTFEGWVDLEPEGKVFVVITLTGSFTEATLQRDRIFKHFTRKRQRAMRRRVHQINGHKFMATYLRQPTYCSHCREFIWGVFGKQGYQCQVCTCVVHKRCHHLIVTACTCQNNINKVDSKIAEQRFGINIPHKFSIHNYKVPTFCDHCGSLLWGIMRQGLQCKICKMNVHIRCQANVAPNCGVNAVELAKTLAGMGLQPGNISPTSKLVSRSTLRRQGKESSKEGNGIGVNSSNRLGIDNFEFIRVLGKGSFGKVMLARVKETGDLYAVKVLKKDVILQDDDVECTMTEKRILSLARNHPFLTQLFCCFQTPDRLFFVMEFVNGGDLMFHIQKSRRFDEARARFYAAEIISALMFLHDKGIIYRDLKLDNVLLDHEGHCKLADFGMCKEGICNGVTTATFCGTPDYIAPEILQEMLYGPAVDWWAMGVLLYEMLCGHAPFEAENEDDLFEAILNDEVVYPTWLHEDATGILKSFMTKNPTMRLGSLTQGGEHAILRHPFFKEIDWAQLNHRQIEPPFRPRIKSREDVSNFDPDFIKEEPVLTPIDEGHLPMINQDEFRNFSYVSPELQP
Assay [9] shares this target. As to conditions: at 1 µM.
Assay [10] has as its target Protein kinase C gamma type (Homo sapiens) (UniProt P05129). As to conditions: at 0.1 µM.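 Note: values are mean percent inhibition of PKC gamma.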

Protein kinase C beta type (Homo sapiens), sequence (P05771 2-671 limits assumed): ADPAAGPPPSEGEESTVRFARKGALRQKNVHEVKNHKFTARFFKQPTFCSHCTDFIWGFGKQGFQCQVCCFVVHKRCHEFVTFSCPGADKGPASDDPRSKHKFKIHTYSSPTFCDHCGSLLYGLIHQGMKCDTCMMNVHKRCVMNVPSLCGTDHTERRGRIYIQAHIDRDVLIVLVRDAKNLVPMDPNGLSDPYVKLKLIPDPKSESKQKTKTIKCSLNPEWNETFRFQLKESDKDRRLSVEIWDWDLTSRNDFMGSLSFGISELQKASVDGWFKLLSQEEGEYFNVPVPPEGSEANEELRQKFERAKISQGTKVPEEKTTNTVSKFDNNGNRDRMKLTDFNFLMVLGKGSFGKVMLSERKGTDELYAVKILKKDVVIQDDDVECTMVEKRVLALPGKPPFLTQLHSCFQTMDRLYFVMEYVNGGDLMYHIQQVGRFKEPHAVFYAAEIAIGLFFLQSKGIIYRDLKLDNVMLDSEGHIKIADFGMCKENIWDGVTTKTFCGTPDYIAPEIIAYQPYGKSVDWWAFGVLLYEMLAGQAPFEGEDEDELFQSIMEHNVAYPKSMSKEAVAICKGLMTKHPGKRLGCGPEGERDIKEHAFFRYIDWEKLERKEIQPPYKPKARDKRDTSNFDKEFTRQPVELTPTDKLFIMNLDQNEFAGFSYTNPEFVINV

Regarding `O=C1Nc2ccccc2/C1=C/Nc1ccc(-n2cncn2)cc1`, the inhibition in assay [1] worked out at 2.38%; in assay [2], 1.48%; in assay [3], 4.31%; in assay [4], 0.43%; in assay [5], 1.82%; in assay [6] it was 0.83%. The inhibition amounted to 2.25% in [7], 8.55% in assay [8], 5.57% in assay [9] and 0.54% in [10].
`Fc1ccc(-c2ncn(C3CCNCC3)c2-c2ccnc(Oc3ccc4c(c3)OCO4)n2)cc1`: the inhibition in assay [1] is -1.49%; in assay [2], 6.76%; in assay [3], 37.9%; in [4], 1.59%; in [5], 3.68%; in assay [6], 1.12%. The inhibition in [7] is 8.79%; in [8] it was 7.87%; in assay [9] it was 4.75%; in assay [10] it was 0.91%.
In the case of `NS(=O)(=O)c1ccc(Nc2cc(-c3ccc(O)c(F)c3)n[nH]2)cc1`, the inhibition in assay [1] is -2.08%; in assay [2] it was -2.2%; in [3], -0.83%; in [4], -0.97%; in assay [5] it was 0.4%; in assay [6], -0.01%. Moreover, the inhibition was 0.79% in assay [7], -3.29% in assay [8], -5.2% in [9] and -3.75% in assay [10].
On to `Cc1ccc(C(=O)NC(C)C)cc1-c1ccc(C(=O)NCC2CC2)cc1`, for which the inhibition in assay [1] was -3.15%; in assay [2], -2.08%; in assay [3] it was -1.32%; in assay [4], -0.49%; in [5], 0.46%; in assay [6], -0.62%. Further, the inhibition in [7] was -0.82%; in [8] it was -2.29%; in assay [9], -3.07%; in assay [10] it was -0.67%.
Regarding `CN(C)CCOc1ccc(-c2cc(-c3ccc4c(c3)CCC4=NO)c(-c3ccncc3)o2)cc1`, the inhibition is 0.51% in [1]; 2.75% in assay [2]; 21% in [3]; -0.04% in assay [4]; 1.32% in assay [5]; -1.02% in assay [6]. Also, the inhibition was 4.4% in assay [7], 0.38% in assay [8], -1.11% in assay [9] and 0.61% in [10].
As for `NCc1ccc(-n2c(-c3nonc3N)nc3cnccc32)cc1`, the inhibition in assay [1] was 2.61%; in [2] it was 10.4%; in assay [3], 56.1%; in assay [4], 4.7%; in assay [5] it was 41%; in [6] it was 29.1%. The inhibition was 64.5% in [7], 47.1% in [8], 88.4% in [9] and 4.15% in [10].
For `O=C(Nc1n[nH]c2nc(-c3ccco3)ccc12)C1CC1`, the inhibition in assay [1] was 2.58%; in [2], 1.78%; in assay [3], 4.07%; in assay [4] it was -0.2%; in assay [5] it was 0.41%; in assay [6], -0.22%. Further, the inhibition was -1.09% in assay [7], -0.3% in assay [8], 1.42% in assay [9] and -0.6% in assay [10].
`NC(=O)c1cc(-c2ccncc2)cc(-c2ccccc2)c1N`: the inhibition in assay [1] worked out at 2.16%; in [2], 2.43%; in assay [3], 6.13%; in assay [4], 1.21%; in [5], 4.38%; in assay [6], 1.43%. Further, the inhibition is 1.87% in [7], 5.05% in [8], 7.89% in assay [9] and -0.73% in [10].
For `N#Cc1ccc(Oc2nccc(-c3c(-c4ccc(F)cc4)ncn3C3CCNCC3)n2)cc1`, the inhibition came to 8.47% in assay [1]; 2.63% in [2]; 5.75% in assay [3]; 0.69% in assay [4]; 2.61% in assay [5]; 1.45% in assay [6]. Further, the inhibition in [7] was 2.93%; in assay [8], 6.05%; in assay [9], 5.43%; in assay [10] it was 1.87%.
On to `CCN(CC)Cc1ccc(Nc2nccc(-c3cnn4ncccc34)n2)cc1`, for which the inhibition in assay [1] is 0.96%; in assay [2] it was -0.94%; in assay [3], 4.26%; in assay [4], 0.47%; in assay [5], 17.8%; in [6], 0.22%. Besides, the inhibition in assay [7] was -5.55%; in assay [8], 5.27%; in [9], 7.25%; in [10] it was 0.4%.
In the case of `CS(=O)(=O)CCNCc1cc(-c2cc3c(Nc4ccc(OCc5cccc(F)c5)c(Cl)c4)ncnc3s2)cs1`, the inhibition in assay [1] worked out at 2.06%; in [2], 1.96%; in assay [3], 1.98%; in assay [4], 0.73%; in assay [5], 1.44%; in [6], 0.43%. Moreover, the inhibition in assay [7] worked out at 1.19%; in [8] it was 5.83%; in [9], 7.05%; in [10] it was 2.95%.
Turning to `O=C1Nc2ccc(I)cc2C1=Cc1cc(Br)c(O)c(Br)c1`, the inhibition in assay [1] stood at 1.34%; in assay [2] it was 2.28%; in [3], 2.5%; in assay [4], 0.27%; in assay [5], 0.59%; in assay [6], 0.25%. Moreover, the inhibition in [7] is 1.41%; in [8], 5.57%; in [9], 2.17%; in [10], 2.32%.
For the molecule `Nc1nccc(-c2c(-c3ccc(F)cc3)ncn2C2CCC(O)CC2)n1` (stereo not given), the inhibition turned out to be 0.39% in assay [1]; 4.16% in [2]; 48.4% in assay [3]; 0.74% in [4]; 10.2% in assay [5]; 3.05% in assay [6]. Further, the inhibition in assay [7] was 20.3%; in assay [8], -3.17%; in assay [9], -1.04%; in [10] it was -3.99%.
For the molecule `COc1cc(Nc2ncc3c(C)nc(-c4cccc(C(F)(F)F)c4)n3n2)cc(OC)c1OC`, the inhibition in assay [1] is 3.64%; in [2] it was 2.66%; in [3], 2.72%; in assay [4], -0.1%; in [5] it was 1.99%; in assay [6], 0.93%. Moreover, the inhibition came out at 5.54% in [7], 6.38% in assay [8], 3.64% in assay [9] and 2.47% in assay [10].
On to `NS(=O)(=O)c1ccc(N/N=C2\C(=O)Nc3ccc(C(=O)NCCCn4ccnc4)cc32)cc1`, for which the inhibition in assay [1] is 3.57%; in assay [2] it was 2.3%; in assay [3], 2.8%; in assay [4] it was 0.48%; in [5] it was 3.66%; in [6] it was 0.75%. Further, the inhibition in assay [7] is 3.15%; in assay [8], 3.58%; in [9], 4.66%; in assay [10], 3.24%.
In the case of `CS(=O)(=O)CCNCc1ccc(-c2ccc3ncnc(Nc4ccc(OCc5ccccc5)c(Br)c4)c3c2)o1`, the inhibition in assay [1] is 2.06%; in assay [2], -1.58%; in assay [3], -1.94%; in assay [4] it was -3.83%; in assay [5] it was -2.95%; in [6], 0.95%. Besides, the inhibition in assay [7] is -0.59%; in assay [8], 5.37%; in assay [9] it was 5.42%; in assay [10], 0.5%.
`COc1cc2ncn(-c3cc(OCc4cccs4)c(C(N)=O)s3)c2cc1OC`: the inhibition in assay [1] is 3.07%; in [2], -0.85%; in assay [3], -2.23%; in [4], -2.88%; in assay [5], -2.59%; in [6], 5.39%. For the same molecule, the inhibition in assay [7] worked out at 8.77%; in [8] it was 4.49%; in [9] it was 4.09%; in [10] it was 4.75%.

Broadly, the inhibition is the relative decrease from the control value, in per cent.
